Test results reported in ChEMBL document CHEMBL3433997, “St. Jude Leishmania screening dataset” (2016).

These molecules were tested against Solute carrier family 2, facilitated glucose transporter member 1 (Homo sapiens) (UniProt P11166) (assay: ST_JUDE_LEISH: Cytotoxicity at 2uM final concentration against transgenic Leishmania Mexicana promastigotes LmGLUT1 that are glucose transport deficient and complemented with the human glucose transporter GLUT1. Activity is measured by DNA content using SYBR green in vitro).
Assay type: functional

Sequence of Solute carrier family 2, facilitated glucose transporter member 1 (Homo sapiens) (P11166 whole entry): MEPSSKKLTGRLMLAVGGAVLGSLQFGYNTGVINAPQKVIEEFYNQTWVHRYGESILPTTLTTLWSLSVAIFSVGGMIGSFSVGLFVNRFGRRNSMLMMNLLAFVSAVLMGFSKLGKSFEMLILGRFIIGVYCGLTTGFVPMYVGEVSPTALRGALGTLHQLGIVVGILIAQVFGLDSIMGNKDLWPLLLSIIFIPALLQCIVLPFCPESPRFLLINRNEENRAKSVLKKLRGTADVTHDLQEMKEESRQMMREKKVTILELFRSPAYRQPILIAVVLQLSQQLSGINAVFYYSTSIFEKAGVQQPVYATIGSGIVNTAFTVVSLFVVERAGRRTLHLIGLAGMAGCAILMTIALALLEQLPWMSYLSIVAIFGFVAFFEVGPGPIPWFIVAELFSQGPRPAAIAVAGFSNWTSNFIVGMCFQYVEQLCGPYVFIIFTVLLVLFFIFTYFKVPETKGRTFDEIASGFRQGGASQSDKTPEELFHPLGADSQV

| SMILES | inhibition [%] |
| --- | --- |
| CN1CCCN(Cc2cccc(-c3cccc(NS(=O)(=O)c4cccc5cccnc45)c3)c2)CC1 | 10.4 |
| c1cc(-c2cc3ccc(C4=NCCN4)cc3[nH]2)ccc1C1=NCCN1 | 1.68 |
| OC(CNCCCc1ccccc1)c1cc(OCc2ccccc2)cc(OCc2ccccc2)c1 (stereo not given) | 6.81 |
| Cc1nc2ccccc2n1C1CC2CCC(C1)N2CCCC1(c2ccccc2)CCN(C(=O)OCc2ccccc2)CC1 (stereo not given) | 3.25 |
| CC1CCCC(Nc2noc(-c3sccc3Br)n2)C1 (stereo not given) | -0.93 |
| CN(C)c1ccc(-c2ccc(C(=O)NC3CCN(Cc4ccc5c(c4)OCCO5)CC3)s2)cc1 | 4.82 |
| COc1cc2nc(NCCc3ccccc3)nc(NCc3nccs3)c2cc1OC | 1.89 |
| N=C1N=C(N)NCN1OCc1ccc(Cl)c(Cl)c1 | 3.39 |
| COc1cc2c(cc1O)[C@@H]1[C@H](O)[C@@H](O)C=C3CCN(C2)[C@H]31 | 4.04 |
| CS(=O)(=O)c1cccc(-c2cnc3[nH]cc(-c4ccc(CCC(=O)O)cc4)c3c2)c1 | 0.77 |
| COc1ccc(-c2cccc(NC(=O)c3cccc(F)c3)c2)cc1CN1CCCN(C)CC1 | 2.17 |
| CN1CCN(CCCN(Cc2ccc(-c3ccc(CNC4CCCC4)cc3)cc2)C(=O)CCC2CCCC2)CC1 | 76.5 |
| CC(=O)Oc1c(C2CCN(CCCCNC(=O)c3ccc(NC(=O)c4ccc(Cl)cc4)cc3)CC2)ccc2c1CCCC2 | 4.86 |
| CN(C(=O)C(C)(C)Oc1ccc(Cl)cc1)C1CCN(CCCCCNC(=O)/C=C/c2ccc(Cl)c(Cl)c2)CC1 | 1.85 |
| COc1cc(-c2nc(-c3ccncc3)c(-c3ccc4c(c3)CCC4=NO)[nH]2)ccc1OCCN1CCCCC1 | -5.14 |
